In the library only some 2.3% were active in any assay of this set; here they are far more common.
M1 ag = human M1 muscarinic receptor agonists, primary screen, Fluo-8 calcium fluorescence, CHO-K1 cells, HTS | activation, % at 3 µM | Muscarinic acetylcholine receptor M1 (Homo sapiens), P11229 | CHO-K1 hM1, agonist mode; 0% DMSO, 100% acetylcholine EC100 | hit rate 0.33% among 360,000;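 active means activation above the run's mean compound activation plus 3 SD, cut at about 16% in these data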;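 further: peak over basal fluorescence ratio within a 140 s kinetic read after compound addition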
Target sequence (P11229 whole entry, looked up): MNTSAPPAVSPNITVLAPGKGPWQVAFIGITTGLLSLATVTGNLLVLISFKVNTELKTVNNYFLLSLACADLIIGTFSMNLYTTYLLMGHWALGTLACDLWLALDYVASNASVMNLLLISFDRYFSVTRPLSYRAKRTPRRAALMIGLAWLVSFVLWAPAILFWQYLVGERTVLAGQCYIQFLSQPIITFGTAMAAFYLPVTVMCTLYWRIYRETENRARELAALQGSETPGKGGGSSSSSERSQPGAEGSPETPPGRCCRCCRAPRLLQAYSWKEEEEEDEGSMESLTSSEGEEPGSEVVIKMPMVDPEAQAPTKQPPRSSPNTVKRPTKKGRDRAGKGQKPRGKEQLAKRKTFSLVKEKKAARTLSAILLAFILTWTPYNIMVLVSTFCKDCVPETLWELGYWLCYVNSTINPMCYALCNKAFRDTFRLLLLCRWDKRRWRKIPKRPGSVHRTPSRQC
M1 ag parental = counter-screen for M1 agonists: effect in parental CHO-K1 cells | Fluo-8 calcium fluorescence; scaled to maximal ATP response, vehicle zero | activation, % at 3 µM | hit rate 0.48% among 360,000 | AID 602248, 2012; in the data active means activation above about 15%;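 further: untransfected CHO-K1 host cells lacking M1 receptor as counterscreen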
CHRM1 antagonist = human M1 muscarinic receptor antagonists, primary screen, CHO-K1 cells, Fluo-8 calcium fluorescence, 1536-well; AID 588852, 2011; inhibition, % at 3 µM; hit rate 1.3% among 360,000; Muscarinic acetylcholine receptor M1 (Homo sapiens), P11229; CHO-K1 hM1, ACh EC80 antagonist;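 active means percent inhibition above its own plate's cutoff, namely the mean of that plate's compound wells plus 3 SD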;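 further: peak over basal fluorescence ratio during 140 s after agonist addition; 0% = ACh EC80 plus DMSO and 100% = DMSO alone without agonist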
M1 PAM parental = nonselective calcium activators in parental CHO-K1 cells, primary screen, counter-screen for M1 PAM project, cell-based, Fluo-8 calcium fluorescence, full deck, 1536-well | AID 602247, 2012 | ATP EC20; 0% at ATP EC20, 100% at ATP max | activation, % at 3 µM | hit rate 0.02% among 360,000;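 active means activation above the run cutoff, the mean activation of all test compounds plus 3 SD, cut at about 40% in these data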;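 further: peak over basal fluorescence ratio in a 140 s read after ATP addition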
M1 PAM = human M1 muscarinic receptor positive allosteric modulators, primary screen, CHO-K1 cells, Fluo-8 calcium fluorescence, 1536-well. CHO-K1 hM1, ACh EC20; 0% = ACh EC20, 100% = maximal ACh. Muscarinic acetylcholine receptor M1 (Homo sapiens), P11229. activation, % at 3 µM. hit rate 0.088% among 360,000; in the data active means activation above about 19%, passing the limit was not always enough
CHO-K1 Ca antag = M1 antagonist counterscreen hit in parental CHO-K1 cells; AID 602250; inhibition, % at 3 µM; ATP-induced calcium, Fluo-8 fluorescence; hit rate 0.6% among 360,000;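 active means inhibition above a per-plate cutoff, the plate's mean sample inhibition plus 3 SD, cut at about 24% in these data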;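 further: 0% = DMSO plus EC80 ATP and 100% = DMSO alone without ATP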
Numbers without * were called inactive.

Results for COc1ccc(NC(=O)CNCc2ccc(Cl)cc2)cc1S(=O)(=O)N1CCOCC1 ?
M1 ag: -4; M1 ag parental: 2; CHRM1 antagonist: -5; M1 PAM parental: 25; M1 PAM: 6; CHO-K1 Ca antag: -20

Results for CCCCNc1c([N+](=O)[O-])c(=O)n(C)c2ccccc12 ?
M1 ag: -4; M1 ag parental: 1; CHRM1 antagonist: 7; M1 PAM parental: 26; M1 PAM: -2; CHO-K1 Ca antag: -15

How did CCN(CC)C(=O)[C@H]1C[C@H](CC(=O)NCCCOC)C(=O)N2CCc3c([nH]c4cc(CCC(=O)N(C)C)ccc34)[C@]12C do in these assays?
M1 ag: -4; M1 ag parental: 1; CHRM1 antagonist: 2; M1 PAM parental: 13; M1 PAM: -1; CHO-K1 Ca antag: -24

What do the screens show for `O=C(N/N=C\c1c(O)ccc2ccccc12)c1cncc(Br)c1`?
M1 ag: 42*; M1 ag parental: 39*; CHRM1 antagonist: -8; M1 PAM parental: -11; M1 PAM: 2; CHO-K1 Ca antag: 6

Results for CC1CCCN(CCCNC(=O)C2CCCN(c3ncnc4c3nc3n4CCCCC3)C2)C1 (stereo not drawn) ?
M1 ag: -5; M1 ag parental: -1; CHRM1 antagonist: 5; M1 PAM parental: 17; M1 PAM: 2; CHO-K1 Ca antag: -6

Results for Cc1cccc(N2CCN(C(=O)C3CCN(S(=O)(=O)c4cccc5cccnc45)CC3)CC2C)c1 (stereo not drawn) ?
M1 ag: -1; M1 ag parental: 8; CHRM1 antagonist: 26; M1 PAM parental: 7; M1 PAM: -20; CHO-K1 Ca antag: 11

What do the screens show for `COc1ccccc1NS(=O)(=O)c1ccc(-c2cnc(C3CC3)o2)cc1`?
M1 ag: -1; M1 ag parental: 6; CHRM1 antagonist: 0; M1 PAM parental: 14; M1 PAM: 0; CHO-K1 Ca antag: -13

What do the screens show for `COc1cccc(C(=O)NC(=S)Nc2ccc(N3CCCC3)cc2)c1`?
M1 ag: -5; M1 ag parental: 0; CHRM1 antagonist: 11; M1 PAM parental: 11; M1 PAM: -5; CHO-K1 Ca antag: -12

Results for CC(=O)Nc1ccc(NC(=O)c2csc([C@@H]3C[C@H](O)[C@@H](CO)O3)n2)cc1 ?
M1 ag: -1; M1 ag parental: 6; CHRM1 antagonist: -3; M1 PAM parental: 12; M1 PAM: 2; CHO-K1 Ca antag: -5

Results for Cc1cc(C)n(-c2cccc3cccnc23)n1 ?
M1 ag: -3; M1 ag parental: 0; CHRM1 antagonist: 11; M1 PAM parental: 0; M1 PAM: -6; CHO-K1 Ca antag: 0

What do the screens show for `CC1(NC(=S)Nc2ccc(NC(=S)NC3(C)CCS(=O)(=O)C3)cc2)CCS(=O)(=O)C1` (stereo not drawn)?
M1 ag: 17*; M1 ag parental: 1; CHRM1 antagonist: -7; M1 PAM parental: 14; M1 PAM: 6; CHO-K1 Ca antag: -2

What do the screens show for `COC(=O)C1C2CCC(C2)C1C(=O)OCC(=O)c1ccc(C)cc1` (stereo not drawn)?
M1 ag: 0; M1 ag parental: 0; CHRM1 antagonist: 14; M1 PAM parental: -4; M1 PAM: -6; CHO-K1 Ca antag: 27*

How did CCOc1ccccc1NC(=S)N1CCN(c2cccc(OC)c2)CC1 do in these assays?
M1 ag: 1; M1 ag parental: 17*; CHRM1 antagonist: -10; M1 PAM parental: 7; M1 PAM: 7; CHO-K1 Ca antag: 4

How did CCN(c1ccccc1)S(=O)(=O)c1ccc(C(=O)NCC(c2ccccc2OC)N2CCCC2)cc1 (stereo not drawn) do in these assays?
M1 ag: -7; M1 ag parental: 3; CHRM1 antagonist: 9; M1 PAM parental: 9; M1 PAM: -10; CHO-K1 Ca antag: -8

Results for OC(CN1CCCCCC1)CN(c1ccccc1)c1ccccc1 (stereo not drawn) ?
M1 ag: -8; M1 ag parental: 2; CHRM1 antagonist: 38*; M1 PAM parental: 13; M1 PAM: -26; CHO-K1 Ca antag: 4

What do the screens show for `O=[N+]([O-])c1ccc(Oc2ccc(S(=O)(=O)Nc3ccccc3)cc2)cc1`?
M1 ag: 19*; M1 ag parental: 19*; CHRM1 antagonist: 42*; M1 PAM parental: -6; M1 PAM: -17; CHO-K1 Ca antag: 29*

How did COc1cc2c3c(c1)c(N=NC(N)=S)c(O)n3C(C)(C)C=C2C do in these assays?
M1 ag: -3; M1 ag parental: 0; CHRM1 antagonist: 33*; M1 PAM parental: -19; M1 PAM: 17; CHO-K1 Ca antag: -9

Results for CCC(C)[C@H](NC(=O)C1CC(=O)N(c2ccc(OC)cc2)C1)C(=O)NC1CCCC1 (stereo partly drawn) ?
M1 ag: -2; M1 ag parental: -1; CHRM1 antagonist: -6; M1 PAM parental: 12; M1 PAM: 4; CHO-K1 Ca antag: -14

How did CCOC(=O)CC1CCCCN1C(=O)c1cc(COc2cccc3cnccc23)on1 (stereo not drawn) do in these assays?
M1 ag: 6; M1 ag parental: 20*; CHRM1 antagonist: 72*; M1 PAM parental: -29; M1 PAM: -20; CHO-K1 Ca antag: 45*

Results for CCOC(=O)C1=CCN(S(=O)(=O)c2ccc(F)cc2)C1c1cccc(C)c1 (stereo not drawn) ?
M1 ag: -11; M1 ag parental: 0; CHRM1 antagonist: 1; M1 PAM parental: 11; M1 PAM: -4; CHO-K1 Ca antag: -2

Results for COc1ccc(C2CCCN2C(=O)Nc2cccc(C(C)=O)c2)cc1OC (stereo not drawn) ?
M1 ag: 0; M1 ag parental: 0; CHRM1 antagonist: 22; M1 PAM parental: -6; M1 PAM: -6; CHO-K1 Ca antag: 26*

How did CC(C)c1ccc(CN2CCC(Oc3ccc(C(=O)N4CCCC4)cc3)CC2)cc1 do in these assays?
M1 ag: -4; M1 ag parental: 2; CHRM1 antagonist: 81*; M1 PAM parental: -8; M1 PAM: -23; CHO-K1 Ca antag: 3

Results for CCCc1cc(Nc2ccccc2OCC)n2ncnc2n1 ?
M1 ag: -6; M1 ag parental: 0; CHRM1 antagonist: 1; M1 PAM parental: -7; M1 PAM: 8; CHO-K1 Ca antag: 28*

How did Cc1ccc2nc(N(CCCN(C)C)C(=O)c3ccco3)sc2c1 do in these assays?
M1 ag: 4; M1 ag parental: 1; CHRM1 antagonist: -5; M1 PAM parental: 26; M1 PAM: 4; CHO-K1 Ca antag: -6

How did CC(Oc1ccccc1C(N)=O)C(=O)Nc1ccc(S(=O)(=O)N2CCCC2)cc1 (stereo not drawn) do in these assays?
M1 ag: -7; M1 ag parental: 1; CHRM1 antagonist: 59*; M1 PAM parental: -13; M1 PAM: -24; CHO-K1 Ca antag: 6

How did CCN1CCN(C(=O)c2ccccc2N(Cc2ccccc2)S(=O)(=O)c2ccc(C)cc2)CC1 do in these assays?
M1 ag: 28*; M1 ag parental: 1; CHRM1 antagonist: 10; M1 PAM parental: 6; M1 PAM: -9; CHO-K1 Ca antag: 1

High-throughput results: PubChem, The Scripps Research Institute Molecular Screening Center
